gsp agonist: gsp mutant agonism; gsp mutant cells, cAMP HTRF, 30 min; Potency, µM (top dose mostly 76.9 µM), usual class: activators; hit rate 0.13% among 340,000; active means well fitted activation curve with a large enough effect; inconclusive means small, poorly fitted or top-dose-only effect, or another doubt; inactive means no such curve, though single readings can be large or run the other way; cell line not stated here;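 further: phosphodiesterase inhibitor Ro 20-1724 added with compounds to block cAMP breakdown; nearly all actives have a fitted effect of over 60% in size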
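Cells in DMEM/10% FBS with G418 were pretreated with compounds in DMSO plus […] (300 uM stock) for 30 min at 37C. cAMP was measured by HTRF (cAMP-d2 plus anti-cAMP antibody-K) after 30 min at room temperature.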
gsp antagonist: antagonizes gsp, the McCune-Albright syndrome mutation; gsp-mutant cells, cAMP HTRF, 30 min; Potency, µM (top dose mostly 76.9 µM), usual class: inhibitors; hit rate 0.4% among 340,000; AID 624288; calls by dose curve; cell line not stated here;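 further: intracellular cAMP measured with PDE inhibitor Ro 20-1724 present during compound exposure; nearly all actives have a fitted effect of over 65% in size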
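Cells in G418 medium, seeded 16-24 h, 37C; buffer exchange to DPBS + 1 mM CaCl2, 0.5 mM MgCl2, 0.05% BSA; cpds in DMSO + […] (300 uM stock), 30 min 37C; HTRF cAMP detection.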
pAkt inh: blocks phosphorylation of Akt; hit rate 0.32% among 360,000; Neuro2A IGF-stimulated pAkt S473 HTRF, 20 min; stronger effect = lower value; activity change, % for hits at 50 µM; in the data active means activity change below about -80%; inconclusive means mostly about -51% to -80%
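Neuro2A cells in DMEM with 0.5% FBS, overnight at 37 deg C, given compound at single 50 µM final, then IGF (6 nM final) for 20 min at 37 deg C. Lysed; phospho-Akt Ser473 by HTRF after 24 h, 665/615 ratio.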
hERG WT inh: blocks the wildtype human KCNH2 potassium channel. activity change, % at 1.84 µM. U2OS, BacMam KCNH2, thallium flux FluxOr; stronger effect = lower value. hit rate 0.37% among 340,000. Q12809. AID 720551;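 active means maximum activity change below -70%; inconclusive means maximum activity change between -70% and -50%; inactive means maximum activity change above -50%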
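U2OS cells were transduced with wild-type KCNH2 virus (2.03 x 10^8 / mL) for 4 h at room temperature, then cultured overnight at 37 C. Thallium flux was read with FluxOr dye. Rate constants were normalized to DMSO controls.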
KCNH2 3.1 inh: KCNH2 3.1 (human) potassium channel inhibition; U2OS KCNH2 3.1, thallium flux FluxOr; stronger effect = lower value; AID 720553; activity change, % (tested at about 1.8 µM); hit rate 0.95% among 340,000;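 active means maximum activity change below -70%; inconclusive means maximum activity change from -70% to -50%; inactive means maximum activity change above -50%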;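 further: thallium influx rate constant from kinetic fluorescence after stimulation buffer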
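Steps: virus added to U2OS suspension (4 h, RT, dark); medium with 10% FBS added, cells plated, 37 C overnight; FluxOr/Red40 loading buffer 45 min RT; stimulation buffer, 2 min kinetic read; rate constant normalized.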
GRP78 ERSR act: ER stress response induction in glioma. U87-MG GRP78 promoter luciferase reporter, 16 h. Potency, µM, actives largely listed as activators. hit rate 0.02% among 420,000. AID 602332; active means well fitted activation curve with a large enough effect; inconclusive means small, poorly fitted or top-dose-only effect; inactive means no such curve, though single readings can be large or run the other way; further: series mostly up to about 76 µM; nearly all actives have a fitted effect of over 35% in size
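Stably transfected U87-MG glioma cells carrying a GRP78-based luciferase sensor; 16 h compound incubation. Luminescence end-point read 10 min after Bright-Glo addition at room temperature.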
Each line names hits and unclear results; the compound was inactive in the other large screens. This is a sample that favours compounds with a hit; in the whole collection about 1.6% have one here.

O=C1CCN(Cc2cccc(C(F)(F)F)c2)CCN1Cc1ccccn1	none (no result: gsp agonist, gsp antagonist, pAkt inh, hERG WT inh, KCNH2 3.1 inh)
Cc1nc(SC2CCOC2=O)c2c(C)c(C)sc2n1 (stereo not given)	gsp agonist 20µM
CC(C)(C)c1ccc(OCc2ccc(C(=O)N/N=C/c3ccc([N+](=O)[O-])cc3)o2)cc1	KCNH2 3.1 inh -80.0
Cc1cccc(-c2nc3c(c(SCC(=O)N4CCOCC4)n2)Cc2c(CO)cnc(C)c2O3)c1	gsp antagonist 39.8µM
O=C(c1ccc(C(F)(F)F)cc1)N1CCC(=O)N(C(COCc2ccc(C(F)(F)F)cc2)Cc2ccccc2)CC1 (stereo not given)	gsp agonist inconclusive, KCNH2 3.1 inh -112
CC(=O)c1ccccc1-c1ccc2c(c1)CC(CNC(=O)C[C@@H]1C[C@@H](C)NC(=S)N1)O2 (stereo not given in full)	none (no result: gsp agonist, gsp antagonist, pAkt inh, hERG WT inh, KCNH2 3.1 inh)
COc1ccc(-n2ncc(N(C)n3cccc3)c(Cl)c2=O)cc1	pAkt inh -115%
Cc1cc(C(=O)NCC2CCC3(CCN(Cc4ccc(F)cc4)CC3)O2)n(C)n1 (stereo not given)	none (no result: gsp agonist, gsp antagonist, pAkt inh, hERG WT inh, KCNH2 3.1 inh)
COc1ccc(CCNC(=O)c2cccc(Br)c2)cc1OC	none
c1coc(CNc2nc(N3CCCCC3)nc3ccccc23)c1	none
Cc1cc(C)c(S(=O)(=O)N2CCCc3ccccc32)c(C)c1	gsp antagonist inconclusive, KCNH2 3.1 inh -95
Cc1oc(-c2cccc(NC(=O)C3CCCN(C)C3)c2)nc1CNC(=O)c1coc2c1C(=O)CCC2 (stereo not given)	none (no result: gsp agonist, gsp antagonist, pAkt inh, hERG WT inh, KCNH2 3.1 inh)
Cc1ccc(S(=O)(=O)CNC(=S)c2ccc3ccccc3c2)cc1	none
CC(C)OCCCNc1nc(-c2ccccc2)nc2ccccc12	gsp antagonist inconclusive
COc1cccc(CNC(=O)CCC2CCCN(C(=O)CCn3cncn3)C2)c1 (stereo not given)	KCNH2 3.1 inh -94
COc1cc(=O)n2c(c1C(=O)N(C)Cc1nonc1C)CCN(CC1CC=CCC1)CC2 (stereo not given)	none (no result: gsp agonist, gsp antagonist, pAkt inh, hERG WT inh, KCNH2 3.1 inh)
Cc1ccccc1NC(=O)c1c(C)nc(SCC(=O)OCc2ccccc2)c(C#N)c1-c1ccc(F)cc1	KCNH2 3.1 inh -113.8
CN1C[C@@H]2C(c3ccc(C(F)(F)F)cc3)C3(c4ccc(C#N)cc4)CC2(C3)[C@H]1c1ccccc1 (stereo not given in full)	hERG WT inh -102, KCNH2 3.1 inh -92 (no result: gsp agonist)
CC(C)c1ccc(NC(=O)CSc2nc3ccsc3c(=O)n2Cc2ccc(C(=O)O)cc2)cc1	gsp agonist inconclusive, gsp antagonist inconclusive
NC(=O)COC(=O)c1cccnc1Nc1ccccc1F	KCNH2 3.1 inh -72
CCCCOC(=O)c1ccc(NC(=O)Nc2ccc(OC)c(OC)c2)cc1	none (no result: pAkt inh)
CC[C@]1(O)C[C@H]2CN(CCC3=c4ccccc4=N[C]3[C@@](C(=O)OC)(c3cc4c(cc3OC)N(C)[C@H]3[C@@](O)(C(N)=O)[C@H](O)[C@]5(CC)C=CCN6CC[C@]43[C@@H]65)C2)C1	none (no result: gsp agonist, gsp antagonist, pAkt inh, hERG WT inh, KCNH2 3.1 inh)
COc1ccc(CCNC(=S)NNC(=O)c2c(Br)c(C)nn2C)cc1OC	KCNH2 3.1 inh -75
O=C(Cc1ccccc1Nc1c(Cl)cccc1Cl)OCO/N=[N+](\[O-])N1CCCC1	none (no result: gsp agonist, gsp antagonist, pAkt inh, hERG WT inh, KCNH2 3.1 inh)
O=C(CCNC(=O)C1CCN(S(=O)(=O)c2ccc(F)cc2)CC1)NCc1ccc(F)cc1	none
O=C(Nc1ccc(Cl)c(S(=O)(=O)N2CCOCC2)c1)c1ccc(OCC2CCCO2)cc1 (stereo not given)	gsp antagonist 32µM
CCc1ccc2[nH]c(C(=O)Nc3ccc(C)c(F)c3)cc2c1	none
CCN1CCc2c(sc(NC(=O)Cc3ccccc3)c2C(N)=O)C1	none
Cc1cccc2cc(CN(C(=O)c3ccc(C(F)(F)F)cc3)C3CC3)c(N3CCC(O)CC3)nc12	none (no result: gsp agonist, gsp antagonist, pAkt inh, hERG WT inh, KCNH2 3.1 inh)
CCN(CC)CCOC(=O)c1ccc(N)cc1Cl	none (no result: gsp agonist, gsp antagonist, pAkt inh, hERG WT inh, KCNH2 3.1 inh)
O=C(CSc1nnc(-c2cccnc2)n1CCN1CCCCC1)Nc1cccc(Cl)c1	KCNH2 3.1 inh -87.2
COC(=O)c1c(OCc2ccccc2)cc(=O)n2c1CCN(Cc1cccc(C)n1)CC2	none (no result: gsp agonist, gsp antagonist, pAkt inh, hERG WT inh, KCNH2 3.1 inh)
CC(=O)Nc1ccccc1-c1nc(CNC(=O)c2ccc(-n3cccn3)cc2)c(C)o1	none (no result: gsp agonist, gsp antagonist, pAkt inh, hERG WT inh, KCNH2 3.1 inh)

Screening results deposited in PubChem BioAssay by National Center for Advancing Translational Sciences (NCATS).
